From PubChem BioAssay (NCATS)
Records with an inconclusive call do not appear. Where a call stands in place of a potency, no number is given. Calls of active or inactive are those of the source. The call rests on the fitted dose curve.
Potency means the concentration at half of the fitted maximal effect.

Assay: Primary qHTS to identify inhibitors of SARS-CoV-2 cell entry (AID 1645846); further: nearly all actives have a fitted effect of over 45% in size
Settings: SARS-CoV-2 pseudovirus cell entry assay, luminescence; activity change, negative = inhibition: at 57.1 µM (top of the series) unless noted; series mostly up to 57.1 µM
Outline: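 Inhibition of spike-mediated entry was scored in human ACE2-transfected Expi293F cells. Particles were MLV-pseudotyped with Wuhan-Hu-1 S carrying a 19-aa C-terminal deletion; signal was luciferase after two days, scaled between spike PP and fusion-protein-free PP.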
In the case of `CC(C)Cc1ccc(C(C)C(=O)O)cc1` (stereo not drawn), the “outcome” value is reported as “inactive” and the activity change, negative = inhibition is reported as 0.301%.
For `NC1CCN(c2nc3c(cc2F)c(=O)c(C(=O)O)cn3-c2ccc(F)cc2F)C1` (stereo not drawn), the “outcome” value was “inactive”.
With `C#CCC(Cc1cnc2nc(N)nc(N)c2n1)c1ccc(C(=O)N[C@@H](CCC(=O)O)C(=O)O)cc1` (stereo partly drawn) the activity change, negative = inhibition was -93.7%.
For `CCCCCCCCCCCCSCCOCCO`, the “outcome” value was “inactive”.
In the case of `O=C(OOC(=O)c1ccccc1)c1ccccc1`, the “outcome” value is reported as “inactive”.
For `CC(C)(C)CC(C)(C)c1ccc(OCCOCC[N+](C)(C)Cc2ccccc2)cc1`, the Potency was 20 µM (active).
Work on `CC(=O)S[C@@H]1CC2=CC(=O)CC[C@]2(C)[C@H]2CC[C@@]3(C)[C@@H](CC[C@@]34CCC(=O)O4)[C@H]12` yielded an activity change, negative = inhibition of -11%.
In the case of `COCCOC(=O)C1=C(C)NC(C)=C(C(=O)OC(C)C)C1c1cccc([N+](=O)[O-])c1` (stereo not drawn), the activity change, negative = inhibition is reported as -23.8%.
In the case of `CC(=O)O[C@@H]1CC2C3CCc4cc(OC(=O)c5ccccc5)ccc4C3CCC2(C)[C@H]1OC(C)=O` (stereo partly drawn), the activity change, negative = inhibition is reported as 4.28%.
In the case of `COc1cc2c(Nc3ccc(Br)cc3F)ncnc2cc1OCC1CCN(C)CC1`, the “outcome” value is reported as “inactive”.
For `Cc1c(Nc2ncccc2C(=O)O)cccc1C(F)(F)F`, the “outcome” value was “inactive”.
For `Cc1ccccc1C(=O)N1CC/C(=N\OS(=O)(=O)O)c2ccc(Cl)cc21`, the “outcome” value was “inactive”.
In the case of `Nc1nc(-c2ccccc2)c(Br)c(=O)[nH]1`, the “outcome” value is reported as “inactive”.
For `CCCCCCCCCCCCCCCCCC(=O)OCC(O)CO` (stereo not drawn), the “outcome” value was “inactive”.
With `CCS(=O)(=O)CCn1c([N+](=O)[O-])cnc1C` the “outcome” value was “inactive”.
In the case of `COc1ccc(-c2cc(=O)c3c(O)cc(O[C@@H]4O[C@H](CO[C@@H]5O[C@@H](C)[C@H](O)[C@@H](O)[C@H]5O)[C@@H](O)[C@H](O)[C@H]4O)cc3o2)cc1O`, the “outcome” value is reported as “inactive”.
With `CN1CCC[C@@H]1c1cccnc1` the “outcome” value was “inactive”.
In the case of `CC(CC(C#N)(c1ccccc1)C(C)C)N(C)C` (stereo not drawn), the “outcome” value is reported as “inactive”.
In the case of `COCC(=O)Nc1c(I)c(C(=O)NCC(O)CO)c(I)c(C(=O)N(C)CC(O)CO)c1I` (stereo not drawn), the “outcome” value is reported as “inactive”.
In the case of `CC(=O)CC(c1ccccc1)c1c(O)c2ccccc2oc1=O` (stereo not drawn), the “outcome” value is reported as “inactive” and the activity change, negative = inhibition is reported as 0.432%.
`OCCOCCN1CCN(C2=Nc3ccccc3Sc3ccccc32)CC1` showed an activity change, negative = inhibition of -1.17%.
